Measurements from PubChem BioAssay (Tox21).
Values joined by “and” are separate entries in the source; they are usually repeats but may differ in a detail not shown here. Equal values may be shown once. Inconclusive results are not listed. Where a call stands in place of a potency, no number is given. Active and inactive are the calls of the source. Unless noted, calls come from the whole dose curve; as a rule, active = well fitted curve in the direction sought with a large enough effect in the repeat runs; inconclusive = weak or mixed curves; inactive = no such curve, though single readings can be large; an effect the other way counts as inactive or inconclusive.

How the values were obtained:
[1] = qHTS assay to identify small molecule antagonists of the vitamin D receptor (VDR) signaling pathway - cell viability counter screen (AID 743225); note: nearly all actives have a fitted effect of over 50% in size
How it was run: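 Viability counter screen run in the same wells as the beta-lactamase reporter assay: HEK 293T VDR-UAS-bla cells, 16 h compound exposure at 37C with 3 nM (final) 1-alpha,25-dihydroxyvitamin D3. CellTiter-Glo luminescence, 30 min, room temperature.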

[2] = qHTS assay to identify small molecule agonists of the NFkB signaling pathway - cell viability counter screen (AID 1159515; calls by dose curve; note: nearly all actives have a fitted effect of over 55% in size; note: potency is the fitted concentration of half-maximal effect)
How it was run: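 Plate 2,000 NFkB-bla ME-180 cells/well; incubate overnight. Add compounds, 5 hr at 37 C. Add FRET substrate, 1.5 hr RT. Add CellTiter-Glo, 30 min RT; read luminescence.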

[3] = qHTS assay to identify small molecule agonists of the endoplasmic reticulum stress response signaling pathway (AID 1159516; active = well fitted activation curve with a large enough effect in the signal ratio in the repeat runs, not every such curve was filed as active; the % refers to the signal ratio)
How it was run: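 Beta-lactamase expression from the ER stress response element in HeLa reporter cells is quantified with the LiveBLAzer B/G FRET substrate, read at 405 nm excitation after 2 hr at room temperature, following 5 hr compound treatment at 37 C.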

[4] = qHTS assay to identify small molecule agonists of the endoplasmic reticulum stress response signaling pathway - cell viability counter screen (AID 1159517; calls by dose curve; note: series mostly up to about 61 µM; nearly all actives have a fitted effect of over 50% in size)
How it was run: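 In parallel with the ESRE reporter read, cytotoxicity was scored by CellTiter-Glo luminescence (30 min, room temperature) on HeLa ESRE-bla cells dosed for 5 hr.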

[5] = qHTS assay to identify small molecule antagonists of the retinoid-related orphan receptor gamma (ROR-gamma) signaling pathway - cell viability counter screen (AID 1159520); note: nearly all actives have a fitted effect of over 50% in size
How it was run: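 Tet-on ROR gamma CHO cells were given compounds for 2 hr, then doxycycline hyclate at 1 uM final, and incubated 16 hr at 37 C. Viability was measured as ATP content by CellTiter-Glo luminescence.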

[6] = qHTS assay to identify small molecule agonists of the AP-1 signaling pathway - cell viability counter screen (AID 1159525; calls by dose curve; note: nearly all actives have a fitted effect of over 55% in size)
How it was run: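 Same-well cytotoxicity counter screen of the Tox21 10K library in ME-180 cells. The readout is ATP-dependent luminescence after 5 h compound treatment. Data are normalised to DMSO and tetra n-octyl ammonium bromide controls.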

[7] = qHTS assay to identify small molecule antagonists of the retinoid acid receptor (RAR) signaling pathway - cell viability counter screen (AID 1159551); note: nearly all actives have a fitted effect of over 35% in size
How it was run: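 Viability of C3RL4 cells is quantified from ATP by luminescence after 6 h treatment at 37 C with compounds and 1 uM retinol.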

[8] = qHTS assay to identify small molecule antagonists of the retinoic acid receptor (RAR) signaling pathway (AID 1159552; note: nearly all actives have a fitted effect of over 50% in size; note: potency is the fitted concentration of half-maximal effect)
How it was run: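 Luminescence from a RARE luciferase reporter in C3RL4 cells served as read-out. Cells received compounds together with 1 uM final retinol and incubated 6 hr at 37 C before detection reagent was added for 30 min at room temperature.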

[9] = qHTS assay to identify small molecule agonists of the retinoic acid receptor (RAR) signaling pathway (AID 1159553); note: potency is the fitted concentration of half-maximal effect
How it was run: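 Compounds dissolved in DMSO were pinned onto C3RL4 cells seeded the previous day, and plates were held 6 hr at 37 C. RARE-driven luciferase output was then read by luminescence.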

[10] = qHTS assay to identify small molecule antagonists of the estrogen related receptor (ERR) signaling pathway from Tox21 library - cell viability counter screen (AID 1224834); note: nearly all actives have a fitted effect of over 30% in size; note: potency is the fitted concentration of half-maximal effect
How it was run: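 In this quantitative HTS format, ERR cells receive compounds in DMSO and are incubated for 17.5 h at 37 C. Live-cell protease activity is then detected with CellTiter-Fluor.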

[11] = target: Nuclear receptor ROR-gamma (Homo sapiens) (UniProt P51449); assay: qHTS assay to identify small molecule antagonists of the retinoid-related orphan receptor gamma (ROR-gamma) signaling pathway (AID 1159521; note: nearly all actives have a fitted effect of over 50% in size; note: potency is the fitted concentration of half-maximal effect)
How it was run: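 Luminescence readout (ONE-Glo, 30 min RT) after 16 h doxycycline induction; loss of signal scored as antagonism. CHO cells with TET-inducible RORγ and RORE-LUC reporter; compounds added 2 h before 1 uM final doxycycline.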

[12] = qHTS assay to identify small molecule agonists of the AP-1 signaling pathway (AID 1159526; calls by dose curve)
[13] = target: Retinoic acid receptor RXR-alpha (Homo sapiens) (UniProt P19793); assay: qHTS assay to identify small molecule agonists of the RXR signaling pathway (AID 1159527; calls by dose curve; note: nearly all actives have a fitted effect of over 35% in size)
Sequence of Retinoic acid receptor RXR-alpha (Homo sapiens) (P19793 whole entry, looked up): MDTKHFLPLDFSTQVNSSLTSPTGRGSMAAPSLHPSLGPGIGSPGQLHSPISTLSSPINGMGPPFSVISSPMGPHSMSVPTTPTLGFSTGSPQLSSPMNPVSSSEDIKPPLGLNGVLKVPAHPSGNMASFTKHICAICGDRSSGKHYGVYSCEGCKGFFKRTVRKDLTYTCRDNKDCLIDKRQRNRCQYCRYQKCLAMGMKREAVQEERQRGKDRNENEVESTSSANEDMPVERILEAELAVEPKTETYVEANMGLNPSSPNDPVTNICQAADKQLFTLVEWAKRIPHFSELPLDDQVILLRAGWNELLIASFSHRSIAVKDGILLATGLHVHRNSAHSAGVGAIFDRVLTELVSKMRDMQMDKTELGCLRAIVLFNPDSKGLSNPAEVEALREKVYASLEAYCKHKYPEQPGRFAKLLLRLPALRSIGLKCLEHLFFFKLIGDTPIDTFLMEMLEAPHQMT
How it was run: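 Agonist mode; 9-cis retinoic acid positive control. HEK 293T UAS-bla reporter cells, 2% charcoal-stripped FBS, 16 hr compound exposure at 37 C/5% CO2. LiveBLAzer B/G FRET substrate 2 hr RT; ex 405, em 460/530 nm.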

[14] = qHTS assay to identify small molecule agonists of the RXR signaling pathway - cell viability counter screen (AID 1159529); note: nearly all actives have a fitted effect of over 50% in size; note: potency is the fitted concentration of half-maximal effect
How it was run: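 Luminescence from CellTiter-Glo (30 min, RT) measured viability in the same wells as the beta-lactamase reporter readout. Cells: GeneBLAzer RXR-alpha HEK 293T, 2% charcoal-stripped FBS. Compound exposure 16 hr, 37 C.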

[15] = qHTS assay to identify small molecule agonists of the estrogen related receptor (ERR) signaling pathway (AID 1224820)
How it was run: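 After 6 h plating (2,000 cells/well) and 18 h compound treatment at 37 C, ERR cells were lysed with One-Glo and luminescence read after 30 min at room temperature.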

[16] = tested on: estrogen-related receptor alpha (ERRalpha) with PGC-1alpha coactivator, human; assay: qHTS assay to identify small molecule antagonists of the estrogen related receptor signaling pathway with the pleiotropic PPARgamma coactivator (PGC) (AID 1224821; calls by dose curve)
How it was run: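 Luminescence from One-Glo luciferase reagent (30 min, room temperature) measured after 18 h compound treatment at 37 °C. Cells carry the PGC/ERR reporter and were seeded 6 h prior to dosing.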

[17] = qHTS assay to identify small molecule antagonists of the estrogen related receptor signaling pathway with the pleiotropic PPARgamma coactivator (PGC) cell viability counter screen (AID 1224822;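 note: series mostly up to about 46 µM; viability read after 17.5 h compound exposure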)
How it was run: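 Viable cell signal (CellTiter-Fluor, 30 min, 37 C/5% CO2) was measured in PGC/ERR cells after a 17.5 h compound incubation.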

[18] = qHTS assay to identify small molecule agonists of the estrogen related receptor signaling pathway with the pleiotropic PPARgamma coactivator (PGC) (AID 1224823)
How it was run: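 Luminescence from One-Glo reagent (30 min, room temperature) was read after 18 h compound treatment at 37 C of PGC/ERR cells plated 6 h beforehand; compounds delivered in DMSO by pin tool.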

O=C(O)C1(C(=O)Nc2ccc(Cl)cc2Cl)CC1
Potency [1]: inactive
Potency [2]: inactive
Potency [3]: inactive
Potency [4]: inactive
Potency [5]: inactive
Potency [6]: inactive
Potency [7]: inactive
Potency [8]: inactive
Potency [9]: 6.11 µM (active)
Potency [10]: inactive

O=C1OC(=O)C2C3C=CC(C3)C12 (configuration not stated)
Potency [1]: inactive
Potency [2]: inactive
Potency [4]: inactive
Potency [5]: inactive
Potency [11]: inactive
Potency [12]: inactive
Potency [13]: inactive
Potency [14]: inactive
Potency [7]: inactive
Potency [8]: inactive
Potency [9]: inactive
Potency [10]: inactive

Nc1ncn([C@H]2C[C@H](O)[C@@H](CO)O2)c(=O)n1
Potency [1]: inactive
Potency [2]: inactive
Potency [3]: inactive
Potency [4]: inactive
Potency [5]: inactive
Potency [6]: inactive
Potency [14]: inactive
Potency [7]: inactive
Potency [10]: inactive

C=CC(=O)OCCOc1ccccc1
Potency [1]: inactive
Potency [2]: inactive
Potency [3]: inactive
Potency [4]: inactive
Potency [5]: inactive
Potency [6]: inactive
Potency [14]: inactive
Potency [8]: 48.5 µM (active)
Potency [10]: inactive

CC(C)CC(=O)C1C(=O)c2ccccc2C1=O
Potency [2]: inactive
Potency [3]: inactive
Potency [4]: inactive
Potency [11]: 17.2 µM (active)
Potency [6]: inactive
Potency [12]: inactive
Potency [14]: inactive
Potency [7]: inactive
Potency [9]: inactive
Potency [10]: 38.6 µM (active)

C=CC(=O)OCCOCCOCCOCCOC(=O)C=C
Potency [2]: inactive
Potency [3]: inactive
Potency [4]: inactive
Potency [11]: 12.3 µM (active) and 8.56 µM (active)
Potency [6]: inactive
Potency [8]: 48.8 µM (active) and 42.9 µM (active)
Potency [10]: 30.8 µM (active) and 24.1 µM (active)

COS(=O)(=O)C(F)(F)F
Potency [1]: inactive
Potency [2]: inactive
Potency [4]: inactive
Potency [5]: inactive
Potency [6]: inactive
Potency [13]: inactive
Potency [14]: inactive
Potency [10]: inactive

Nc1cc(C(=O)O)c(O)c(S(=O)(=O)O)c1
Potency [1]: inactive
Potency [2]: inactive
Potency [4]: inactive
Potency [5]: inactive
Potency [6]: inactive
Potency [12]: inactive
Potency [13]: inactive
Potency [14]: inactive
Potency [7]: inactive
Potency [8]: inactive
Potency [9]: inactive
Potency [10]: inactive

CN(C)CCN(Cc1ccc(Cl)cc1)c1ccccn1
Potency [1]: inactive
Potency [2]: inactive
Potency [4]: inactive
Potency [5]: inactive
Potency [6]: inactive
Potency [7]: inactive
Potency [8]: inactive
Potency [9]: inactive
Potency [10]: inactive

COc1ccc(S(=O)(=O)N2C(=O)[C@@](c3ccccc3OC)(N3C[C@H](O)C[C@H]3C(=O)N(C)C)c3cc(Cl)ccc32)c(OC)c1
Potency [1]: inactive
Potency [2]: inactive
Potency [4]: inactive
Potency [5]: inactive
Potency [6]: inactive
Potency [12]: inactive
Potency [7]: inactive
Potency [10]: 30.6 µM (active)

CN(C)c1ccc(CCO)cc1
Potency [1]: inactive
Potency [2]: inactive
Potency [4]: inactive
Potency [5]: inactive
Potency [6]: inactive
Potency [14]: inactive
Potency [7]: inactive
Potency [10]: inactive

OCc1cc(C(O)CNCCCCCCOCCCCc2ccccc2)ccc1O (configuration not stated)
Potency [2]: inactive
Potency [4]: inactive
Potency [5]: inactive
Potency [6]: inactive
Potency [7]: inactive
Potency [8]: inactive
Potency [9]: inactive
outcome [15]: inactive
Potency [16]: inactive
outcome [17]: inactive
outcome [18]: inactive
Potency [10]: 10.6 µM (active)

c1ccc(C(O[C@H]2CCCN(CCc3ccc4c(c3)OCO4)C2)c2ccccc2)cc1
Potency [1]: inactive
Potency [2]: inactive
Potency [4]: inactive
Potency [5]: inactive
Potency [6]: inactive
Potency [14]: inactive
Potency [7]: inactive
Potency [10]: inactive

COc1ccc(C(=O)N2CCN(CC(=O)N3CCOCC3)CC2)cc1
Potency [1]: inactive
Potency [2]: inactive
Potency [4]: inactive
Potency [5]: inactive
Potency [11]: inactive
Potency [12]: inactive
Potency [14]: inactive
Potency [10]: inactive

CN(Cc1ccc(C(C)(C)C)cc1)Cc1cccc2ccccc12
Potency [2]: 21.3 µM (active)
Potency [4]: inactive
Potency [5]: inactive
Potency [11]: inactive
Potency [14]: 10.7 µM (active)
Potency [8]: inactive
Potency [9]: inactive
Potency [10]: inactive

COc1cc2nc(N3CCN(C(=O)C4COc5ccccc5O4)CC3)nc(N)c2cc1OC (configuration not stated)
Potency [1]: inactive
Potency [2]: inactive
Potency [4]: inactive
Potency [5]: inactive
Potency [6]: inactive
Potency [12]: inactive
Potency [13]: inactive
Potency [14]: inactive
Potency [7]: inactive
Potency [8]: inactive
Potency [9]: inactive
Potency [10]: 29.8 µM (active)

CC1=CC[C@H](C(C)C)C=C1
Potency [2]: inactive
Potency [4]: inactive
Potency [5]: inactive
Potency [6]: inactive
Potency [12]: inactive
Potency [13]: inactive
Potency [10]: inactive

CC1CCC(=O)C1=O (configuration not stated)
Potency [2]: inactive
Potency [4]: inactive
Potency [5]: inactive
Potency [6]: inactive
Potency [12]: inactive
Potency [13]: inactive
Potency [14]: inactive
Potency [7]: inactive
Potency [8]: inactive
Potency [10]: inactive
